From PubChem BioAssay AID1159580 (chemical genetic matrix, 2015)
About 2,000 (36%) of roughly 5,500 compounds were called active. Roughly 18% stayed inconclusive and do not appear here. Cut-off read from the data, not from the text of the source: active = normalized growth mostly below about 0.91 (no sharp cut-off); inconclusive = no clear call, values can overlap the other calls; inactive = mostly above about 0.92. The list shows a part of the results.

Assay: chemical genetic growth profiling, strain panel (AID 1159580);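 note: tested at 20 µM; growth read once vehicle control cultures reached saturation at 30 °C; 1 = growth at the plate median or of vehicle wells; lower values mean less growth of the strain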
Conditions: S. cerevisiae deletion strains, growth OD

Measured: normalized growth

Cc1cc(C(=O)O/N=C(/N)c2ccc(C(C)(C)C)cc2)no1
active: locus YHR030C, strain SLT2, stronger effect = lower value 0.77 | locus YLR113W, strain HOG1, stronger effect = lower value 0.789
inactive: locus YAR019C, strain CDC15, stronger effect = lower value 0.972 | locus YBL105C, strain PKC1, stronger effect = lower value 0.979 | locus YBR135W, strain CKS1, stronger effect = lower value 0.975 | locus YBR136W, strain MEC1, stronger effect = lower value 0.985 | locus YBR160W, strain CDC28, stronger effect = lower value 0.979 | locus YDL017W, strain CDC7, stronger effect = lower value 0.993 | locus YDL028C, strain MPS1, stronger effect = lower value 0.971 | locus YDL101C, strain DUN1, stronger effect = lower value 0.993 | locus YDL108W, strain KIN28, stronger effect = lower value 0.976 | locus YDL132W, strain cdc53, stronger effect = lower value 0.975 | locus YDL214C, strain PRR2, stronger effect = lower value 0.909 | locus YDR052C, strain DBF4, stronger effect = lower value 0.986 | locus YDR054C, strain cdc34, stronger effect = lower value 0.963 | locus YDR226W, strain ADK1, stronger effect = lower value 0.983 | locus YDR477W, strain SNF1, stronger effect = lower value 0.911 | locus YER123W, strain YCK3, stronger effect = lower value 0.901 | locus YER133W, strain GLC7, stronger effect = lower value 0.882 | locus YFL009W, strain cdc4, stronger effect = lower value 0.952 | locus YFL029C, strain CAK1, stronger effect = lower value 0.969 | locus YFR003C, strain YPI1, stronger effect = lower value 0.986 | locus YFR019W, strain FAB1, stronger effect = lower value 0.922 | locus YFR028C, strain CDC14, stronger effect = lower value 0.98 | locus YGR040W, strain KSS1, stronger effect = lower value 0.956 | locus YGR052W, strain FMP48, stronger effect = lower value 0.958 | locus YGR092W, strain DBF2, stronger effect = lower value 0.906 | locus YHR079C, strain IRE1, stronger effect = lower value 0.789 | locus YHR082C, strain KSP1, stronger effect = lower value 0.939 | locus YHR205W, strain SCH9, stronger effect = lower value 0.822 | locus YIL147C, strain SLN1, stronger effect = lower value 0.982 | locus YJL095W, strain BCK1, stronger effect = lower value 0.772 | locus YJL128C, strain PBS2, stronger effect = lower value 0.938 | locus YJL157C, strain FAR1, stronger effect = lower value 0.923 | locus YJR016C, strain ILV3, stronger effect = lower value 0.98 | locus YJR066W, strain TOR1 (second series), stronger effect = lower value 0.738 | locus YJR066W, strain TOR1, stronger effect = lower value 0.722 | locus YKL048C, strain ELM1, stronger effect = lower value 1.05 | locus YKL067W, strain YNK1, stronger effect = lower value 0.921 | locus YKL101W, strain HSL1, stronger effect = lower value 1.01 | locus YKL193C, strain SDS22, stronger effect = lower value 0.978 | locus YKL203C, strain TOR2, stronger effect = lower value 0.88 | locus YLR133W, strain CKI1, stronger effect = lower value 0.943 | locus YLR403W, strain SFP1, stronger effect = lower value 0.852 | locus YML070W, strain DAK1, stronger effect = lower value 0.915 | locus YMR001C, strain CDC5, stronger effect = lower value 0.974 | locus YMR205C, strain PFK2 (second series), stronger effect = lower value 0.916 | locus YMR277W, strain FCP1, stronger effect = lower value 0.961 | locus YNL006W, strain LST8, stronger effect = lower value 0.972 | locus YNL020C, strain ARK1, stronger effect = lower value 0.942 | locus YNL161W, strain CBK1, stronger effect = lower value 0.983 | locus YNL183C, strain NPR1, stronger effect = lower value 0.782 | locus YNL207W, strain RIO2, stronger effect = lower value 0.979 | locus YNL222W, strain SSU72, stronger effect = lower value 0.969 | locus YNL307C, strain MCK1 (second series), stronger effect = lower value 0.939 | locus YOL078W, strain AVO1, stronger effect = lower value 0.979 | locus YOL136C, strain PFK27, stronger effect = lower value 0.959 | locus YOR061W, strain CKA2, stronger effect = lower value 0.93 | locus YOR119C, strain RIO1, stronger effect = lower value 0.911 | locus YOR231W, strain MKK1, stronger effect = lower value 0.803 | locus YOR329C, strain SCD5, stronger effect = lower value 0.987 | locus YPL031C, strain PHO85, stronger effect = lower value 0.901 | locus YPL153C, strain RAD53, stronger effect = lower value 0.893 | locus YPL204W, strain HRR25, stronger effect = lower value 0.914 | locus YPL209C, strain IPL1, stronger effect = lower value 0.974 | locus YPL256C, strain CLN2, stronger effect = lower value 0.884 | locus YPR025C, strain CCL1, stronger effect = lower value 0.973 | locus YPR106W, strain ISR1, stronger effect = lower value 0.98 | locus YPR111W, strain DBF20, stronger effect = lower value 0.964 | strain NNK1, stronger effect = lower value 0.999 | strain TSCII, stronger effect = lower value 0.966
